Results filed as inconclusive are left out. Values without a mark were called inactive. The source made the active and inactive calls. Unless noted, calls follow the shape of the dose curve; as a rule, active = well fitted curve in the direction sought with a large enough effect in the repeat runs; inconclusive = weak or mixed curves; inactive = no such curve, though single readings can be large; an effect the other way counts as inactive or inconclusive.

Experiment [1] is described as follows: qHTS assay to identify small molecule agonists of the peroxisome proliferator-activated receptor delta (PPARd) signaling pathway - cell viability counter screen (AID 743211). Also: nearly all actives have a fitted effect of over 55% in size. In outline:
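Read-out: CellTiter-Glo luminescence, 30 min RT, measured in the same wells as the beta-lactamase reporter. Cells: GeneBLAzer PPAR delta UAS-bla HEK293H, 3000 cells/well, compound exposure 17 h at 37C.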

The target in experiment [2] is Peroxisome proliferator-activated receptor delta (Homo sapiens) (UniProt Q03181). As to the kind of experiment: qHTS assay to identify small molecule agonists of the peroxisome proliferator-activated receptor delta (PPARd) signaling pathway (AID 743212; calls by dose curve; also: potency is read from the fitted curve at half-maximal effect). In outline:
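HEK293H PPARd-bla cells; 5 h preincubation 37 C/5% CO2; compound (DMSO) 37 C; LiveBLAzer B/G FRET substrate 2 h RT; fluorescence intensity.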
On the technique in general: qHTS replaces the single test concentration by a dilution series.

Experiment [3] in a line: qHTS assay to identify small molecule antagonists of the peroxisome proliferator-activated receptor delta (PPARd) signaling pathway - cell viability counter screen (AID 743213). Also: nearly all actives have a fitted effect of over 50% in size. In outline: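 PPARd-bla HEK293H cells were treated with compounds plus agonist L165041 (300 nM final) for 17 h at 37 C. Viability was then read in the same wells by CellTiter-Glo luminescence after 30 min at room temperature.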

Experiment [4] deals with Peroxisome proliferator-activated receptor delta (Homo sapiens) (UniProt Q03181). Kind of experiment: qHTS assay to identify small molecule antagonists of the peroxisome proliferator-activated receptor delta (PPARd) signaling pathway (AID 743215; active = well fitted inhibition curve with a large enough effect in the signal ratio in the repeat runs, not every such curve was filed as active; the % refers to the signal ratio;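 also: cells stimulated with agonist L165041 at 300 nM final during compound exposure; series mostly up to about 62 µM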). In outline: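 Antagonist-mode beta-lactamase reporter screen: HEK293H cells with UAS-bla under PPARd control, stimulated by 300 nM L165041 (final) alongside test compound for 17 h at 37 C, then FRET fluorescence after 2 h substrate incubation.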

Experiment [5] in a line: qHTS assay to identify small molecule antagonists of the farnesoid-X-receptor (FXR) signaling pathway - cell viability counter screen (AID 743221; active = well fitted cell-killing curve with a large enough effect in the repeat runs, not every such curve was filed as active; also: nearly all actives have a fitted effect of over 50% in size). In outline: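 HEK 293T FXR-bla cells, 5 h pre-incubation; compound + CDCA 50 uM final, 16 h, 37 C; beta-lactamase FRET read first, then CellTiter-Glo luminescence, 30 min RT.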
Experiment [6] addresses Vitamin D3 receptor (Homo sapiens) (UniProt P11473). Kind of experiment: qHTS assay to identify small molecule agonists of the vitamin D receptor (VDR) signaling pathway (AID 743222; calls by dose curve). In outline: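 Agonist activity measured in VDR-bla reporter cells. Exposure 16 h, 37C, 5% CO2; detection by B/G FRET substrate, 2 h RT.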
Experiment [7] can be described thus: qHTS assay to identify small molecule agonists of the farnesoid-X-receptor (FXR) signaling pathway - cell viability counter screen (AID 743218). Also: nearly all actives have a fitted effect of over 45% in size. In outline: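 In GeneBLAzer FXR-UAS-bla HEK 293T cells, compounds act for 16 h at 37 C. Cell viability is then scored in the reporter wells by CellTiter-Glo, 30 min at RT, luminescence.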
Experiment [8] has as its target Vitamin D3 receptor (Homo sapiens) (UniProt P11473). As to the kind of experiment: qHTS assay to identify small molecule antagonists of the vitamin D receptor (VDR) signaling pathway (AID 743223; active = well fitted inhibition curve with a large enough effect in the signal ratio in the repeat runs, not every such curve was filed as active; the % refers to the signal ratio). In outline: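 Beta-lactamase reporter read-out: FRET substrate fluorescence after 2 h at room temperature, following 16 h exposure of VDR-bla cells to test compound plus 3 nM (final) 1alpha,25-dihydroxyvitamin D3 agonist at 37C.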

In experiment [9] the target is Bile acid receptor (Homo sapiens) (UniProt Q96RI1). Kind of experiment: qHTS assay to identify small molecule antagonists of the farnesoid-X-receptor (FXR) signaling pathway (AID 743217; active = well fitted inhibition curve with a large enough effect in the signal ratio in the repeat runs, not every such curve was filed as active; the % refers to the signal ratio). In outline: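 Beta-lactamase reporter under UAS control in HEK 293T cells; compound exposure 16 h at 37 °C in the presence of chenodeoxycholic acid (50 uM final); signal from B/G FRET substrate after 2 h at room temperature.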

Experiment [10] has the same target. As to the kind of experiment: qHTS assay to identify small molecule agonists of the farnesoid-X-receptor (FXR) signaling pathway (AID 743220; active = well fitted activation curve with a large enough effect in the signal ratio in the repeat runs, not every such curve was filed as active; the % refers to the signal ratio). In outline:
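Beta-lactamase reporter under UAS control in GeneBLAzer FXR HEK 293T cells (5000/well) measured with LiveBLAzer FRET substrate after 2 h at room temperature. Compound exposure lasted 16 h at 37C.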
% is scaled to controls: 0 for no effect and ±100 for the full control effect.

Sequence of Vitamin D3 receptor (Homo sapiens) (P11473 whole entry, looked up): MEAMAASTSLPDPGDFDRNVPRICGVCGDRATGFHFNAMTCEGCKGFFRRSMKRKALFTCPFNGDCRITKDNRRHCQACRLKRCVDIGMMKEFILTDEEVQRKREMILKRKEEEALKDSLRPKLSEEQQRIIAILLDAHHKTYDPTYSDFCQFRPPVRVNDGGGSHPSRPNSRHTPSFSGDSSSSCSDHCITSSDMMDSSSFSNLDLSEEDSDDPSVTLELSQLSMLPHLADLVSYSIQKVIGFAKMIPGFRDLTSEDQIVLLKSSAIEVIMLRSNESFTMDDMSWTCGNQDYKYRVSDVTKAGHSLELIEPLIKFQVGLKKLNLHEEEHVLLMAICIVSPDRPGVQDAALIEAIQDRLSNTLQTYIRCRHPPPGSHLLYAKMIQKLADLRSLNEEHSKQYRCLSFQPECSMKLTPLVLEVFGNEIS
Sequence of Bile acid receptor (Homo sapiens) (Q96RI1 whole entry, looked up): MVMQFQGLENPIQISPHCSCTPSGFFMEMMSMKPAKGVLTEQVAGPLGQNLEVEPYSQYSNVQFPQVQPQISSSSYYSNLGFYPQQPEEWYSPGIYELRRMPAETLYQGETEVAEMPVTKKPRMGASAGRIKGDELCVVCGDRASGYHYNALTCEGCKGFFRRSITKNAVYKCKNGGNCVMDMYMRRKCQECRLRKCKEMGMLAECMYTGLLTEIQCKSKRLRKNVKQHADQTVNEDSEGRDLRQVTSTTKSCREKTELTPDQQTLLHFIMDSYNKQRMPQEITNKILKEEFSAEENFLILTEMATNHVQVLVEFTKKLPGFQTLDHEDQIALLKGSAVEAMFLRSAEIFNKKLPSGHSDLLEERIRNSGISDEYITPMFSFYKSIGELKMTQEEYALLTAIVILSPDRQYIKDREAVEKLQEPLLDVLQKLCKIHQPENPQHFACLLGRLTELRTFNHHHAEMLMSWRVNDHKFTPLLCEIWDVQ
Sequence of Peroxisome proliferator-activated receptor delta (Homo sapiens) (Q03181 whole entry, looked up): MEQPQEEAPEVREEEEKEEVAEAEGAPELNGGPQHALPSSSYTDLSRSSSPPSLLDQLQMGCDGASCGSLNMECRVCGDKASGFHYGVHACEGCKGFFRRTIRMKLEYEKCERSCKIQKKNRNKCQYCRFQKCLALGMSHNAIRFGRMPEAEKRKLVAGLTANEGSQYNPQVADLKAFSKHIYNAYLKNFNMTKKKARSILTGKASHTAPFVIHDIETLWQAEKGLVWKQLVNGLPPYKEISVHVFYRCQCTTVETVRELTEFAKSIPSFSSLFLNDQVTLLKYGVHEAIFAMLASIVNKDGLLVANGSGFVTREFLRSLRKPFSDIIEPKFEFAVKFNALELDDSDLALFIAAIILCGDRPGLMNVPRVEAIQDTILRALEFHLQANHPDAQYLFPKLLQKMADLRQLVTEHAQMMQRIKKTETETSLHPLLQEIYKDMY

For `Cc1oc(-c2ccccc2)nc1CCOc1cccc2c1ccn2CCC(=O)O`, the Potency result in experiment [1], in experiment [3], in experiment [4], in experiment [5] and in [6] was “inactive” throughout. Moreover, in experiment [2], the Potency is 8.71 µM (active).
Consider `NC(N)=NCCC[C@H](N)C(=O)O`, for which the results for the activity change, negative = cytotoxicity in [1] and in experiment [5] were 1.87% [at 5.95 µM] and -8.21% [at 5.95 µM], respectively. In addition, the activation is 0.522% [at 5.95 µM] in [2] and 9.36% [at 6.01 µM] in experiment [6]. Also, the values for the viability change, negative = cytotoxic in experiment [3] and in experiment [7] were 2.08% [at 6.26 µM] and -2.05% [at 5.95 µM], respectively. Further, the ratio activity, negative = inhibition in [4] is -1.1% [at 6.26 µM]. In addition, in experiment [8], the activity change, negative = inhibition is 2.1% [at 6.95 µM].
Turning to `CCCCOC(=O)CCCCCCCC(=O)OCCCC`, the Potency entry in experiment [1], in [2], in [3], in [9], in experiment [7] and in [10] was “inactive” throughout. Besides, the Potency entry in experiment [5] and in experiment [6] was “inactive” in each case.
As to `CCOc1ccc(N=Nc2ccc(/C=C/c3ccc(N=Nc4ccc(OCC)cc4)cc3S(=O)(=O)O)c(S(=O)(=O)O)c2)cc1`, the Potency result in [1], in experiment [2], in experiment [3], in [4], in experiment [7] and in experiment [5] was “inactive” each time. For the same molecule, the Potency result in [6] was “inactive”. Further, in experiment [8], the outcome was inactive.
Regarding `CCCCCCCCCCCCN1CCCCCC1=O`, the Potency result in experiment [1], in experiment [2], in experiment [3], in experiment [9], in [7] and in experiment [10] was “inactive” throughout. The Potency result in [6] is “inactive”.
Regarding `C=C(C)C(=O)OCC`, the Potency result in [1], in experiment [2], in experiment [4], in experiment [9], in experiment [7] and in experiment [10] was “inactive” in each case. Moreover, the Potency result in [5] and in [6] was “inactive” each time. Further, in experiment [8], the molecule was called inactive.
Take `O=[N+]([O-])c1cccc(S(=O)(=O)O)c1`: the Potency result in experiment [1], in [2], in [3], in [4], in experiment [5] and in experiment [6] was “inactive” each time. Moreover, the result in experiment [8] was inactive.
As for `CC(CC=O)c1ccccc1` (stereo not given), the Potency entry in experiment [1], in experiment [2], in [3], in [4], in [5] and in experiment [6] was “inactive” each time. In addition, the molecule was classed as inactive in experiment [8].
On to `Cc1cccc(C)c1NC(=O)CN(CC(=O)O)CC(=O)O`, for which the Potency entry in experiment [1], in experiment [2], in experiment [4], in [9], in experiment [7] and in [10] was “inactive” throughout. Also, the Potency entry in [5] and in experiment [6] was “inactive” each time.
For `Nc1ccc(N)c2c1C(=O)c1ccccc1C2=O`, the Potency result in experiment [1], in experiment [2], in [3], in experiment [4], in experiment [5] and in experiment [6] was “inactive” throughout. Also, the result in [8] was inactive.
Consider `C/C(=C(\CCOP(=O)(O)O)SC(=O)c1ccccc1)N(C=O)Cc1cnc(C)nc1N`, for which the activity change, negative = cytotoxicity is 2.72% [at 5.95 µM] in [1] and 0.132% [at 5.95 µM] in experiment [5]. The values for the activation in [2] and in experiment [6] were -1.46% [at 5.95 µM] and -0.529% [at 6.01 µM], respectively. Besides, the viability change, negative = cytotoxic in [3] was 1.06% [at 6.26 µM]; in [7], 3.54% [at 5.95 µM]. The ratio activity, negative = inhibition in experiment [4] is 6.78% [at 6.26 µM]. Also, the activity change, negative = inhibition in experiment [8] is 2.53% [at 6.95 µM].
Turning to `CN(C)c1ccc(CCO)cc1`, the Potency result in experiment [1], in experiment [2], in [3], in experiment [4], in [7] and in experiment [5] was “inactive” in each case. Also, in experiment [6], the Potency result is “inactive”. In addition, the outcome in [8] was inactive.
On to `O=C1CCCCCCCCCCCC(=O)OCCO1`, for which the Potency result in experiment [1], in [2], in experiment [3], in [5] and in experiment [6] was “inactive” throughout.
For the molecule `O=C(O)c1ccc(-n2nc(-c3ccccc3O)nc2-c2ccccc2O)cc1`, the Potency result in experiment [1], in [2], in [3], in experiment [5] and in experiment [6] was “inactive” each time. Also, the molecule was called inactive in experiment [8].
For the molecule `C[N+]1(C)CCC(OC(=O)C(O)(c2ccccc2)C2CCCC2)C1` (stereo not given), the Potency result in experiment [1], in experiment [2], in experiment [3], in [7], in experiment [5] and in [6] was “inactive” throughout. For the same molecule, the result in experiment [8] was inactive.
As for `CC1(c2ccccc2)OC(C(=O)O)=CC1=O` (stereo not given), the Potency result in [1], in [2], in [3], in [9], in [10] and in [6] was “inactive” in each case. The outcome in experiment [8] was inactive.
For `O=C1OC(=O)C2C3C=CC(C3)C12` (stereo not given), the Potency result in experiment [1], in experiment [2], in experiment [3], in [4], in experiment [7] and in experiment [5] was “inactive” throughout. For the same molecule, the Potency entry in experiment [6] was “inactive”. Besides, the molecule was called inactive in [8].
Turning to `CC/C=C\CCOC(=O)CC`, the Potency result in [1], in experiment [2], in experiment [3] and in experiment [5] was “inactive” in each case.
For `O=C(O)C1(C(=O)O)CCC1.[NH2-].[NH2-].[Pt+2]`, the Potency entry in experiment [1], in experiment [2], in experiment [4], in experiment [9], in experiment [7] and in experiment [10] was “inactive” throughout. In experiment [5], the Potency entry was “inactive”.
As for `C[Si](C)(CCCN)O[Si](C)(C)CCCN`, the Potency result in [1], in experiment [2], in [3], in [4] and in [5] was “inactive” each time. In experiment [8], the molecule was classed as inactive.
Turning to `C#CCN(C)CCCOc1ccc(Cl)cc1Cl`, the Potency entry in experiment [1], in experiment [2], in [3], in experiment [9], in [7] and in [10] was “inactive” in each case. For the same molecule, the Potency entry in experiment [5] and in experiment [6] was “inactive” in each case. The call in experiment [8] was inactive.
Regarding `C#Cc1cccc(Nc2ncnc3cc(OCCOC)c(OCCOC)cc23)c1`, the Potency result in experiment [1], in [2], in [3], in experiment [9], in experiment [7] and in [10] was “inactive” each time. Besides, the Potency result in experiment [5] is “inactive”.
Consider `c1ccc(CNCCNCc2ccccc2)cc1`, for which the Potency entry in experiment [1], in experiment [2], in [3], in experiment [4], in experiment [7] and in experiment [5] was “inactive” throughout. For the same molecule, the molecule was called inactive in [8].
For `NCC(=O)O`, the Potency entry in experiment [1], in experiment [2], in [3], in experiment [4], in [5] and in experiment [6] was “inactive” throughout. Besides, in [8], the molecule was called inactive.
Turning to `OCCN1CCN(CCCN2c3ccccc3C=Cc3ccccc32)CC1`, the Potency result in [1], in experiment [2], in [7] and in experiment [6] was “inactive” each time. The call in experiment [8] was inactive.
Regarding `Nc1cccc(S(=O)(=O)c2cccc(N)c2)c1`, the Potency result in experiment [1], in experiment [2], in experiment [4], in experiment [7], in experiment [5] and in experiment [6] was “inactive” throughout. Moreover, in experiment [8], the outcome was inactive.
In the case of `O=C(O)CC(=O)C(=O)O`, the Potency result in experiment [1], in experiment [3], in experiment [9], in experiment [7], in experiment [10] and in experiment [5] was “inactive” throughout. For the same molecule, the Potency result in [6] was “inactive”. Besides, the molecule was classed as inactive in experiment [8].
Take `CCN(CC)CCNC(=O)c1cc(Br)c(N)cc1OC`: the Potency entry in experiment [1], in experiment [2], in [7], in experiment [5] and in experiment [6] was “inactive” each time. Besides, the result in [8] was inactive.
As to `COc1ccc(C(=O)c2ccc(OC)cc2O)c(O)c1`, the Potency result in experiment [1], in [2], in experiment [7], in experiment [5] and in [6] was “inactive” each time. Also, the outcome in [8] was inactive.
For `Cc1[nH]c(C)c(Cl)c(=O)c1Cl`, the Potency entry in experiment [1], in [2], in experiment [4], in [7], in experiment [5] and in experiment [6] was “inactive” each time. Besides, in experiment [8], the molecule was called inactive.

Source of the values: PubChem BioAssay (Tox21).
